The panel holds about 83,000 compounds, 20% with a hit somewhere; the sample as a whole holds those more often.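 Each cell line was grown in a 96-well plate and treated with one concentration of compound for 48 hours. Values below 10 were considered active.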 Values without a mark were called inactive. The source made the active and inactive calls.
What was measured:
Experiment in all cases: NCI-60 one-dose screen, 48 h (100 = growth as untreated, 0 = no growth, -100 = all killed)
Conditions in all cases: 10 µM unless noted
NCI-H23 lung = test system: NCI-H23 lung
NCI-H322M lung = test system: NCI-H322M lung
HOP-62 NSCLC = test system: HOP-62 NSCLC
NCI-H460 lung = test system: NCI-H460 lung
HOP-92 NSCLC = test system: HOP-92 NSCLC
NCI-H522 lung = test system: NCI-H522 lung
786-0 renal = test system: 786-0 renal
COLO 205 colon = test system: COLO 205 colon
DU-145 prostate = test system: DU-145 prostate
K-562 leukemia = test system: K-562 leukemia
MALME-3M melanoma = test system: MALME-3M melanoma
MDA-MB-231 breast = test system: MDA-MB-231 breast
RXF 393 renal = test system: RXF 393 renal
SF-268 CNS = test system: SF-268 CNS
SF-295 CNS = test system: SF-295 CNS
SF-539 CNS = test system: SF-539 CNS
UACC-257 melanoma = test system: UACC-257 melanoma
M14 melanoma = test system: M14 melanoma
HCT-15 colon = test system: HCT-15 colon

SMILES: COc1ccc(OC)c(NC(=O)/C(C#N)=C/c2ccco2)c1
- growth (NCI-H23 lung): 96.6%
- growth (NCI-H322M lung): 99.8%
- growth (HOP-62 NSCLC): 90.8%
- growth (NCI-H460 lung): 107%
- growth (HOP-92 NSCLC): 51.1%
- growth (NCI-H522 lung): 45.5%
- growth (786-0 renal): 100%
- growth (COLO 205 colon): 92.8%
- growth (DU-145 prostate): 116%
- growth (K-562 leukemia): 88.5%
- growth (MALME-3M melanoma): 80.3%
- growth (MDA-MB-231 breast): 85.1%
- growth (RXF 393 renal): 113%
- growth (SF-268 CNS): 105%
- growth (SF-295 CNS): 98%
- growth (SF-539 CNS): 94.7%
- growth (UACC-257 melanoma): 90.7%
- growth (M14 melanoma): 99.2%
- growth (HCT-15 colon): 91.2%

SMILES: O=[N+]([O-])c1cc2c(ccc3occc32)o1
- growth (NCI-H23 lung): 39.5%
- growth (NCI-H322M lung): 61%
- growth (HOP-62 NSCLC): 63.5%
- growth (NCI-H460 lung): -28.2% (active)
- growth (HOP-92 NSCLC): 26.6%
- growth (NCI-H522 lung): 25.7%
- growth (786-0 renal): 71.3%
- growth (COLO 205 colon): -24.1% (active)
- growth (DU-145 prostate): -7.23% (active)
- growth (K-562 leukemia): 11.9%
- growth (MALME-3M melanoma): -33.1% (active)
- growth (MDA-MB-231 breast): 17.3%
- growth (RXF 393 renal): -2.62% (active)
- growth (SF-268 CNS): 18.5%
- growth (SF-295 CNS): -34.9% (active)
- growth (SF-539 CNS): 33.5%
- growth (UACC-257 melanoma): -20.1% (active)
- growth (M14 melanoma): -8.26% (active)
- growth (HCT-15 colon): 12.1%

SMILES: CCCCCCc1cc2cc(-c3nc4ccccc4[nH]3)c(=Nc3ccccc3C)oc2cc1O
- growth (NCI-H23 lung): 50.4%
- growth (NCI-H322M lung): 62.8%
- growth (HOP-62 NSCLC): 58%
- growth (NCI-H460 lung): 44.8%
- growth (HOP-92 NSCLC): 13.3%
- growth (NCI-H522 lung): 14.3%
- growth (786-0 renal): 46.8%
- growth (COLO 205 colon): -94.3% (active)
- growth (DU-145 prostate): 67.4%
- growth (K-562 leukemia): 7.87% (active)
- growth (MALME-3M melanoma): -29.3% (active)
- growth (MDA-MB-231 breast): 41.6%
- growth (RXF 393 renal): 28.5%
- growth (SF-268 CNS): 65.5%
- growth (SF-539 CNS): 75.3%
- growth (UACC-257 melanoma): 4.39% (active)
- growth (M14 melanoma): 9.12% (active)
- growth (HCT-15 colon): 31.2%

SMILES: CN1CCN(Cc2ccc(NC(=O)c3[nH]ncc3Nc3cc(OC4CCCC4)ncn3)cc2)CC1
- growth (NCI-H23 lung): 45.8%
- growth (NCI-H322M lung): 45.9%
- growth (HOP-62 NSCLC): 55.4%
- growth (NCI-H460 lung): 22.2%
- growth (HOP-92 NSCLC): 14.9%
- growth (NCI-H522 lung): 26.2%
- growth (786-0 renal): 20.9%
- growth (COLO 205 colon): 7.6% (active)
- growth (DU-145 prostate): 37.9%
- growth (K-562 leukemia): 1.53% (active)
- growth (MALME-3M melanoma): 65.4%
- growth (MDA-MB-231 breast): 23.8%
- growth (RXF 393 renal): -0.487% (active)
- growth (SF-268 CNS): 40.7%
- growth (SF-295 CNS): 45.9%
- growth (SF-539 CNS): 30.3%
- growth (UACC-257 melanoma): 48.1%
- growth (M14 melanoma): 19.9%
- growth (HCT-15 colon): 12.9%

SMILES: Cc1[nH]c2ccccc2c(=O)c1CC=C(Cl)Cl
- growth (NCI-H23 lung): 75.4%
- growth (NCI-H322M lung): -47.2% (active)
- growth (HOP-62 NSCLC): -7.31% (active)
- growth (NCI-H460 lung): -74% (active)
- growth (HOP-92 NSCLC): 64.5%
- growth (NCI-H522 lung): 65.7%
- growth (786-0 renal): -80.2% (active)
- growth (COLO 205 colon): 35%
- growth (DU-145 prostate): -22.5% (active)
- growth (K-562 leukemia): -34.6% (active)
- growth (MALME-3M melanoma): 82.4%
- growth (MDA-MB-231 breast): 34.1%
- growth (RXF 393 renal): 63.9%
- growth (SF-268 CNS): 39.6%
- growth (SF-295 CNS): -86.8% (active)
- growth (SF-539 CNS): 58%
- growth (UACC-257 melanoma): 99.5%
- growth (M14 melanoma): 72.7%
- growth (HCT-15 colon): 3.43% (active)

SMILES: O=c1oc2ccc(Cl)cc2c(=O)n1-c1ccc(I)cc1F
- growth (NCI-H23 lung): 2.29% (active)
- growth (NCI-H322M lung): 6.37% (active)
- growth (HOP-62 NSCLC): 0.787% (active)
- growth (NCI-H460 lung): 2.33% (active)
- growth (HOP-92 NSCLC): -16.5% (active)
- growth (NCI-H522 lung): -15.5% (active)
- growth (786-0 renal): 2.82% (active)
- growth (COLO 205 colon): 53%
- growth (DU-145 prostate): 15.6%
- growth (K-562 leukemia): 7.73% (active)
- growth (MALME-3M melanoma): -29.2% (active)
- growth (MDA-MB-231 breast): -20.5% (active)
- growth (RXF 393 renal): -5.52% (active)
- growth (SF-268 CNS): 8.08% (active)
- growth (SF-295 CNS): -57.8% (active)
- growth (SF-539 CNS): 2.55% (active)
- growth (UACC-257 melanoma): -16.9% (active)
- growth (M14 melanoma): 2.42% (active)
- growth (HCT-15 colon): 3.56% (active)

SMILES: CCCCNc1nc(NC(C)(C)C)nc(NC(C)(C)C)n1
- growth (NCI-H23 lung): 47.9%
- growth (NCI-H322M lung): 97.8%
- growth (HOP-62 NSCLC): 84.1%
- growth (NCI-H460 lung): 82.5%
- growth (HOP-92 NSCLC): 48.6%
- growth (NCI-H522 lung): 52.8%
- growth (786-0 renal): 48.2%
- growth (COLO 205 colon): 63.5%
- growth (DU-145 prostate): 74.6%
- growth (K-562 leukemia): 20.8%
- growth (MALME-3M melanoma): 87.3%
- growth (MDA-MB-231 breast): 72%
- growth (RXF 393 renal): -7.69% (active)
- growth (SF-268 CNS): 91.7%
- growth (SF-295 CNS): -19.5% (active)
- growth (SF-539 CNS): 51%
- growth (UACC-257 melanoma): 81%
- growth (M14 melanoma): 57.5%

SMILES: COc1ccc(Cn2c(Br)c3c(c2-c2cc(OC)c(OC)c(OC)c2)CCc2sc(NC(=O)c4ccc(OC)cc4)nc2-3)cc1
- growth (NCI-H23 lung): 91.9%
- growth (NCI-H322M lung): 69.3%
- growth (HOP-62 NSCLC): 106%
- growth (NCI-H460 lung): 98%
- growth (HOP-92 NSCLC): 89.1%
- growth (NCI-H522 lung): 85.4%
- growth (786-0 renal): 89.8%
- growth (COLO 205 colon): 107%
- growth (DU-145 prostate): 102%
- growth (K-562 leukemia): 84.6%
- growth (MALME-3M melanoma): 86.1%
- growth (MDA-MB-231 breast): 87.1%
- growth (RXF 393 renal): 91.9%
- growth (SF-268 CNS): 78.6%
- growth (SF-295 CNS): 67.8%
- growth (SF-539 CNS): 100%
- growth (UACC-257 melanoma): 116%
- growth (M14 melanoma): 97.4%
- growth (HCT-15 colon): 98.3%

Reference: PubChem BioAssay (NCI)
